In PubChem BioAssay (Tox21):
Inconclusive results are not listed. Calls of active or inactive are those of the source. Unless noted, calls come from the whole dose curve; as a rule, active = well fitted curve in the direction sought with a large enough effect in the repeat runs; inconclusive = weak or mixed curves; inactive = flat fitted curve, though single readings scatter.

Key:
[1] = qHTS assay to test for compound auto fluorescence at 535 nm (green) in HEK293 cells (AID 720680)
[2] = qHTS assay to test for compound auto fluorescence at 460 nm (blue) in HEK293 cell free culture (AID 720681)
Summary of the method: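 Test compounds were pinned into cell-free culture medium (DMEM with 10% FBS) and fluorescence was read directly at Ex/Em 405/460 nm. Signals were expressed as fluorescence equivalents of triamterene, with DMSO vehicle as control.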

[3] = qHTS assay to test for compound auto fluorescence at 535 nm (green) in HEK293 cell free culture (AID 720682)
Summary of the method: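 Using fluorescein as calibrant, autofluorescence was quantified at 485/535 nm in cell-free DMEM containing 10% FBS after pintool addition of compound or vehicle.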

[4] = qHTS assay to test for compound auto fluorescence at 590 nm (red) in HEK293 cell free culture (AID 720683)
Summary of the method: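 Tox21 10K library compounds were pinned into cell-free DMEM with 10% FBS and fluorescence was read at excitation 540 nm. Activity is expressed as Rose Bengal sodium equivalency.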

[5] = qHTS assay to test for compound auto fluorescence at 590 nm (red) in HepG2 cell free culture (AID 720684)
Summary of the method: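 Red fluorescence (540 nm excitation, 590 nm emission) was measured after compound transfer into cell-free MEM supplemented with 10% FBS. Values are equivalencies against Rose Bengal sodium.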

[6] = qHTS assay to test for compound auto fluorescence at 460 nm (blue) in HepG2 cell free culture (AID 720685)
Summary of the method: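 Compound (23 nL) or DMSO pinned into cell-free MEM with 10% FBS; blue fluorescence read at 405/460 nm excitation/emission, expressed as auto-fluorescence equivalency to triamterene.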

[7] = qHTS assay to test for compound auto fluorescence at 535 nm (green) in HepG2 cell free culture (AID 720686)
[8] = qHTS assay to test for compound auto fluorescence at 460 nm (blue) in HepG2 cells (AID 720687)
Summary of the method: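 Cells (2,000/well in MEM with 10% FBS) attached overnight at 37 C, then were exposed to compound or DMSO for 1 hr at 37 C, 5% CO2. Fluorescence read at Ex/Em 405/460 nm, expressed as triamterene-equivalent signal.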

[9] = biological target: Glucocorticoid receptor (Homo sapiens) (UniProt P04150); test: qHTS assay to identify small molecule agonists of the glucocorticoid receptor (GR) signaling pathway (AID 720691; active = well fitted activation curve with a large enough effect in the signal ratio in the repeat runs, not every such curve was filed as active; the % refers to the signal ratio)
Summary of the method: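 GR-bla HeLa cells carrying a GRE-driven beta-lactamase reporter, exposed to compounds for 18 h at 37 C. Reporter activation read as fluorescence after 2 h with LiveBLAzer B/G FRET substrate at room temperature.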

[10] = biological target: Glucocorticoid receptor (Homo sapiens) (UniProt P04150); test: qHTS assay to identify small molecule antagonists of the glucocorticoid receptor (GR) signaling pathway (AID 720692; active = well fitted inhibition curve with a large enough effect in the signal ratio in the repeat runs, not every such curve was filed as active; the % refers to the signal ratio)
Summary of the method: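 GR-bla HeLa cells carrying a GRE-driven beta-lactamase reporter received compound after 4 h plating, then dexamethasone (5 nM final). After 18 h at 37C, the FRET substrate was loaded for 2 h at room temperature and fluorescence read.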
% is set by controls: 0 for no effect and ±100 for the full control effect.

Chain of Glucocorticoid receptor (Homo sapiens) (P04150 whole entry, looked up): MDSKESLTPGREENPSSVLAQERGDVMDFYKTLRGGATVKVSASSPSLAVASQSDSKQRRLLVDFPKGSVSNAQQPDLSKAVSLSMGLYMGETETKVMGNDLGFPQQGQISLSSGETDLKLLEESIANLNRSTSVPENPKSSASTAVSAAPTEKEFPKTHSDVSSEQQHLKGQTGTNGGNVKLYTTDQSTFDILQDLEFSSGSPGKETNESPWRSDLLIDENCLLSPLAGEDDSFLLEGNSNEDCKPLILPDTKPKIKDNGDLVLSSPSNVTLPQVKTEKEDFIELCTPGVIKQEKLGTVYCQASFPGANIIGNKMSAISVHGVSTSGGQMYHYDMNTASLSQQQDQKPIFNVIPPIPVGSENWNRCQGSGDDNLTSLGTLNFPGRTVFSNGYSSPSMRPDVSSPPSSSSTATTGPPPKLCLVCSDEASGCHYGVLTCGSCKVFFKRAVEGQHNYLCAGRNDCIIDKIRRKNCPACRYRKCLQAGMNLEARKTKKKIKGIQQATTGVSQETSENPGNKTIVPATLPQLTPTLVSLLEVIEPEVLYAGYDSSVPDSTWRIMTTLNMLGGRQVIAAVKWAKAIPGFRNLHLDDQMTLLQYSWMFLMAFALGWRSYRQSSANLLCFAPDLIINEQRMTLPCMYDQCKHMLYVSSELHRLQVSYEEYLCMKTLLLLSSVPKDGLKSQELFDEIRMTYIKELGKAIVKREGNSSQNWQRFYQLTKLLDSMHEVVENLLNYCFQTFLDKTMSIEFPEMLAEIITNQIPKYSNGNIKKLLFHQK

CCCCCCCCCCC
inactive: outcome [1] | outcome [2] | outcome [3] | outcome [4] | outcome [5] | outcome [6] | outcome [7] | outcome [8] | Potency [9] | outcome [10]

O=C1CC[C@H](C(=O)N2CCCCC2)N1
inactive: outcome [1] | outcome [2] | outcome [3] | outcome [4] | outcome [5] | outcome [6] | outcome [7] | outcome [8] | Potency [9] | outcome [10]

C=CCOc1cc(Cl)ccc1C(=O)NCCN(CC)CC
inactive: outcome [1] | outcome [2] | outcome [3] | outcome [4] | outcome [5] | outcome [6] | outcome [7] | outcome [8] | Potency [9] | outcome [10]

CCC(CO)CO
inactive: outcome [1] | outcome [2] | outcome [3] | outcome [4] | outcome [5] | outcome [6] | outcome [7] | outcome [8] | Potency [9] | outcome [10]

CCOC(=O)OCC/C(SC(=O)OCC)=C(\C)N(C=O)Cc1cnc(C)nc1N
inactive: outcome [1] | outcome [2] | outcome [3] | outcome [4] | outcome [5] | outcome [6] | outcome [7] | outcome [8] | Potency [9] | outcome [10]

O=S(=O)(O)CCO
inactive: outcome [1] | outcome [2] | outcome [3] | outcome [4] | outcome [5] | outcome [6] | outcome [7] | outcome [8] | Potency [9] | outcome [10]

C[C@H](CCC(=O)NCC(=O)O)[C@H]1CC[C@H]2[C@@H]3[C@H](O)C[C@@H]4C[C@H](O)CC[C@]4(C)[C@H]3C[C@H](O)[C@]12C
inactive: outcome [1] | outcome [2] | outcome [3] | outcome [4] | outcome [5] | outcome [6] | outcome [7] | outcome [8] | Potency [9] | outcome [10]

FC(F)(F)/C(=N\OCC1OCCO1)c1ccc(Cl)cc1
inactive: outcome [1] | outcome [2] | outcome [3] | outcome [4] | outcome [5] | outcome [6] | outcome [7] | outcome [8] | Potency [9] | outcome [10]

CCCCCCCCCCCCC1CO1 (configuration not stated)
inactive: outcome [1] | outcome [2] | outcome [3] | outcome [4] | outcome [5] | outcome [6] | outcome [7] | outcome [8] | Potency [9] | outcome [10]

Nc1c(NC/C=C\COc2cc(CN3CCCCC3)ccn2)c(=O)c1=O
inactive: outcome [1] | outcome [2] | outcome [3] | outcome [4] | outcome [5] | outcome [6] | outcome [7] | outcome [8] | Potency [9] | outcome [10]

CCCCC(CC)COC(=O)c1ccccc1 (configuration not stated)
inactive: outcome [1] | outcome [2] | outcome [3] | outcome [4] | outcome [5] | outcome [6] | outcome [7] | outcome [8] | Potency [9] | outcome [10]

C[C@H](CCC(=O)O)[C@H]1CC[C@H]2[C@@H]3[C@H](O)C[C@@H]4C[C@H](O)CC[C@]4(C)[C@H]3C[C@H](O)[C@]12C
inactive: outcome [1] | outcome [2] | outcome [3] | outcome [4] | outcome [5] | outcome [6] | outcome [7] | outcome [8] | Potency [9] | outcome [10]

CC(C)COC(=O)CC(C(=O)OCC(C)C)S(=O)(=O)O (configuration not stated)
inactive: outcome [1] | outcome [2] | outcome [3] | outcome [4] | outcome [5] | outcome [6] | outcome [7] | outcome [8] | Potency [9] | outcome [10]

COc1ccc(NS(=O)(=O)c2ccc(N)cc2)nn1
inactive: fluorescence, % of fluorescein [1] -0.0152% [at 18.6 µM] | fluorescence, % of fluorescent control [2] 0.201% [at 18.6 µM] | activity change [3] -0.0484% [at 18.6 µM] | fluorescence, % of fluorescent control [4] -0.041% [at 18.6 µM] | fluorescence, % of Rose Bengal [5] -0.359% [at 18.6 µM] | fluorescence, % of fluorescent control [6] -0.109% [at 18.6 µM] | fluorescence, % of fluorescein control [7] -0.0862% [at 18.6 µM] | fluorescence, % of fluorescent control [8] 0.0805% [at 18.6 µM] | Potency [9] | outcome [10]

O=c1[nH]c(=O)c2[nH]c(=O)[nH]c2[nH]1
inactive: outcome [1] | outcome [2] | outcome [3] | outcome [4] | outcome [5] | outcome [6] | outcome [7] | outcome [8] | Potency [9] | outcome [10]

COCCOCCOCCOC
inactive: outcome [1] | outcome [2] | outcome [3] | outcome [4] | outcome [5] | outcome [6] | outcome [7] | outcome [8] | Potency [9] | outcome [10]

COC(/C=C(\C)CCC=C(C)C)OC
inactive: outcome [1] | outcome [2] | outcome [3] | outcome [4] | outcome [5] | outcome [6] | outcome [7] | outcome [8] | Potency [9] | outcome [10]

Cc1ccccc1OCC1CO1 (configuration not stated)
inactive: outcome [1] | outcome [2] | outcome [3] | outcome [4] | outcome [5] | outcome [6] | outcome [7] | outcome [8] | Potency [9] | outcome [10]

Nc1ccnc(=O)[nH]1
inactive: outcome [1] | outcome [2] | outcome [3] | outcome [4] | outcome [5] | outcome [6] | outcome [7] | outcome [8] | Potency [9] | outcome [10]

C[N+](C)(C)CC(O)CCl (configuration not stated)
inactive: outcome [1] | outcome [2] | outcome [3] | outcome [4] | outcome [5] | outcome [6] | outcome [7] | outcome [8] | Potency [9] | outcome [10]

Nc1ccc(S(=O)(=O)NC(=O)c2ccccc2)cc1
inactive: fluorescence, % of fluorescein [1] -0.0049% [at 18.6 µM] | fluorescence, % of fluorescent control [2] -0.0169% [at 18.6 µM] | activity change [3] 0.0575% [at 18.6 µM] | fluorescence, % of fluorescent control [4] -0.201% [at 18.6 µM] | fluorescence, % of Rose Bengal [5] -0.0804% [at 18.6 µM] | fluorescence, % of fluorescent control [6] -0.0907% [at 18.6 µM] | fluorescence, % of fluorescein control [7] -0.0092% [at 18.6 µM] | fluorescence, % of fluorescent control [8] -0.0228% [at 18.6 µM] | Potency [9] | outcome [10]

CCCOC(=O)CCCCC(=O)OCCC
inactive: outcome [1] | outcome [2] | outcome [3] | outcome [4] | outcome [5] | outcome [6] | outcome [7] | outcome [8] | Potency [9] | outcome [10]

C=CCOCC(CO)(COCC=C)COCC=C
inactive: outcome [1] | outcome [2] | outcome [3] | outcome [4] | outcome [5] | outcome [6] | outcome [7] | Potency [9] | outcome [10]

CCCCCCCC/C=C\CCCCCCCC(=O)OC[C@@H](O)[C@H]1OC[C@H](O)[C@H]1O
inactive: outcome [1] | outcome [2] | outcome [3] | outcome [4] | outcome [5] | outcome [6] | outcome [7] | Potency [9] | outcome [10]

COc1ccc(/C=N/NC(=O)c2ccncc2)cc1OC
inactive: outcome [1] | outcome [2] | outcome [3] | outcome [4] | outcome [5] | outcome [6] | outcome [7] | Potency [9] | outcome [10]

COc1cc(C=O)ccc1OC(=O)C(C)C
inactive: outcome [1] | outcome [2] | outcome [3] | outcome [4] | outcome [5] | outcome [6] | outcome [7] | outcome [8] | Potency [9] | outcome [10]

CCN(CCC#N)c1ccccc1
inactive: outcome [1] | outcome [2] | outcome [3] | outcome [4] | outcome [5] | outcome [6] | outcome [7] | Potency [9] | outcome [10]

C[C@H]1O[C@H](O[C@H]2[C@H](O)[C@@H](O)[C@@H](O[C@H]3[C@H](O)[C@@H](O)[C@H](O)O[C@@H]3CO)O[C@@H]2CO)[C@H](O)[C@@H](O)[C@@H]1N[C@H]1C=C(CO)[C@@H](O)[C@H](O)[C@H]1O
inactive: outcome [1] | outcome [2] | outcome [3] | outcome [4] | outcome [5] | outcome [6] | outcome [7] | outcome [8] | outcome [10]

NC(=O)NC(=O)Cc1ccccc1
inactive: outcome [1] | outcome [2] | outcome [3] | outcome [4] | outcome [5] | outcome [6] | outcome [7] | outcome [8] | Potency [9] | outcome [10]

NS(=O)(=O)c1ccc(Cl)c(S(N)(=O)=O)c1
inactive: outcome [1] | outcome [2] | outcome [3] | outcome [4] | outcome [5] | outcome [6] | outcome [7] | outcome [8] | Potency [9] | outcome [10]

C=CC(C)(O)CC/C=C(\C)CC (configuration not stated)
inactive: outcome [1] | outcome [2] | outcome [3] | outcome [4] | outcome [5] | outcome [6] | outcome [7] | Potency [9] | outcome [10]

CCC(C)N (configuration not stated)
inactive: outcome [1] | outcome [2] | outcome [3] | outcome [4] | outcome [5] | outcome [6] | outcome [7] | Potency [9]

O=C(CN1CCN(Cc2ccc3c(c2)OCO3)CC1)N1c2ccccc2Sc2ccccc21
inactive: outcome [1] | outcome [2] | outcome [3] | outcome [4] | outcome [5] | outcome [6] | outcome [8]

CN(C)CCOCCN(C)CCO
inactive: outcome [1] | outcome [2] | outcome [3] | outcome [4] | outcome [5] | outcome [6] | outcome [7] | outcome [8] | Potency [9] | outcome [10]

NC(Cc1c[nH]c2ccccc12)C(=O)O (configuration not stated)
inactive: outcome [1] | outcome [2] | outcome [3] | outcome [4] | outcome [5] | outcome [6] | outcome [7] | Potency [9] | outcome [10]

CCC(=O)c1ccc(O)cc1
inactive: outcome [1] | outcome [2] | outcome [3] | outcome [4] | outcome [5] | outcome [6] | outcome [7] | Potency [9] | outcome [10]
